A selection: hits, their analogues and other compounds. The true share with any hit is near 11%.
ALDH1A1 block: qHTS Assay for Inhibitors of Aldehyde Dehydrogenase 1 (ALDH1A1); Aldehyde dehydrogenase 1A1 (Homo sapiens), P00352; Purified ALDH1A1, NADH fluorescence, propionaldehyde substrate; Potency, µM (top dose mostly 75.3 µM), inactives show at the top dose activity, negative = inhibition, hits mostly inhibitors; hit rate 7.3% among 220,000;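 further: potency means the concentration at half of the fitted maximal effect; plate controls were no enzyme wells and a reference inhibitor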
IMPase cell inh: qHTS Assay for Identifying the Cell-Membrane Permeable IMPase Inhibitors; Inositol monophosphatase 1 (Rattus norvegicus), P97697; CHO-M1 cells, IP1 accumulation, HTRF TR-FRET ratio; inhibition (IP1 accumulation), % at 46.1 µM; 120,000 tested, under 10 active; active means well fitted curve in the direction sought with a large enough effect in the signal ratio, not every such curve was filed as active; inconclusive means small, poorly fitted or top-dose-only effect, or a change in a side signal; inactive means no such curve, though single readings can be large or run the other way; the % refers to the signal ratio;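 further: cells stimulated with carbachol in lithium chloride buffer; plate controls were DMSO basal wells for no effect and reference inhibitor wells for full effect; higher means more IMPase inhibition seen as more IP1 and lower FRET ratio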
Target sequence (P97697 whole entry, looked up): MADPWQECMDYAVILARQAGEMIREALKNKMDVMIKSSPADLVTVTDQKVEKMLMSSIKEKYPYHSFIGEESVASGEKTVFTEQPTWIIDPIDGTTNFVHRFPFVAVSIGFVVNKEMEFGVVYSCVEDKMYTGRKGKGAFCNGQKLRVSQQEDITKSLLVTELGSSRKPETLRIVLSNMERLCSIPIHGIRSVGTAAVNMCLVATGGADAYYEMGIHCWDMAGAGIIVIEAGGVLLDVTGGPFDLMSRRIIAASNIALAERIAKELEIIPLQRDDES
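In this qHTS, compounds (final up to 46 uM) act on CHO-M1 cells that are then activated through the M1 receptor with carbachol, in pH 7.4 buffer containing 50 mM LiCl, for 30 min. IP1 accumulation is quantified by the IP-One immunoassay.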
12-hLO inh: qHTS Assay for Inhibitors of 12-hLO (12-human lipoxygenase); Polyunsaturated fatty acid lipoxygenase ALOX12 (Homo sapiens), P18054; purified 12-hLO, xylenol orange hydroperoxide absorbance; Potency, µM (titrated, usually from 57.1 µM), for inactives: top-dose activity change, negative = inhibition, hits mostly inhibitors; hit rate 0.12% among 150,000; AID 1452, 2008; active means well fitted curve in the direction sought with a large enough effect; inconclusive means small, poorly fitted or top-dose-only effect, or another doubt; inactive means no such curve, though single readings can be large; an effect the other way counts as inactive or inconclusive; further: potency means the concentration at half of the fitted maximal effect; nearly all actives have a fitted effect of over 55% in size
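Lipoxygenase turnover measured by absorbance at 573 and 405 nm after Fe-XO development. Human 12hLO 150 nM, arachidonate 40 uM, pH 7.0 Hepes buffer with detergent; 15 min compound preincubation, 30 min reaction.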
PNC inhibitor: High Content Assay for Compounds that inhibit the Assembly of the Perinucleolar Compartment | PC3M PTB-GFP, PNC prevalence imaging, 16 h; active compounds read low | activity change (PNC), negative = inhibition, % at 10 µM | hit rate 3.1% among 140,000 | AID 2417, 2010;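 active means readout at or below -70, meaning at least 70% loss of cells showing the perinucleolar compartment, a nuclear body marking cancer cells; inconclusive means readout between -30 and a set limit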;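 further: plate controls were DMSO wells for no effect and camptothecin positive control wells for full effect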
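Compounds are pinned in duplicate onto adhered PC3M cells stably expressing GFP-tagged PTB and incubated 16 h at 37 C. Cells are then fixed, nuclei stained with Hoechst, and PNC-positive cells counted.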
IMPase Li cell: qHTS Assay for Identifying the Cell-Membrane Permeable IMPase Inhibitors: Potentiation with Lithium; CHO-M1 cells, IP1 TR-FRET (IP-One), carbachol + lithium; hit rate 0.35% among 210,000; Potency, µM (doses to about 59.4 µM), for the others: top-dose activity, negative = IMPase inhibition, most hits filed as inhibitors; AID 1457, 2008; active means well fitted curve in the direction sought with a large enough effect; inconclusive means small, poorly fitted or top-dose-only effect, or another doubt; inactive means no such curve, though single readings can be large; an effect the other way counts as inactive or inconclusive;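 further: IP1 builds up when IMPase is blocked and the TR-FRET signal falls; potency means the concentration at half of the fitted maximal effect; plate controls were basal vehicle for no effect and high inhibitor control for full effect; nearly all actives have a fitted effect of over 50% in size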
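CHO-M1, 2000 cells/well, 16–30 h culture; cpd + low Li+, 30 min 37C; lysis with d2-IP1/Eu-anti-IP1 Ab, 10 min RT; TR-FRET 665/620 ratio and 620 channel; AC50 via Hill.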
HPGD block: qHTS Assay for Inhibitors of HPGD (15-Hydroxyprostaglandin Dehydrogenase); 15-hydroxyprostaglandin dehydrogenase [NAD(+)] (Homo sapiens), P15428; hit rate 4.3% among 150,000; Potency, µM, without a hit: at the highest dose activity change, negative = inhibition, actives largely listed as inhibitors; purified HPGD, NADH fluorescence kinetic, PGE2 substrate; further: potency means the concentration at half of the fitted maximal effect
Target sequence (P15428 whole entry, looked up): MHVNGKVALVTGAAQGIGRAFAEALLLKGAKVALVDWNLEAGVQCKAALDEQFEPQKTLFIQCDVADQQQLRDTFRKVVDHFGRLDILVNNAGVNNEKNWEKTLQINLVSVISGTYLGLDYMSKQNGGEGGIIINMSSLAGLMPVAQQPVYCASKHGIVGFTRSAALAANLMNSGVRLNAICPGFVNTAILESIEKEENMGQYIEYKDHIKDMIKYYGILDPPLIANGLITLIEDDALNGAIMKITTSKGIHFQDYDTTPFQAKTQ
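NADH formation kinetics: reaction with 30 uM PGE2 and 1 mM NAD+ (final), 20 nM enzyme, Tris-HCl pH 8 with Tween 20, after 15 min compound preincubation at room temperature. Fluorescence change, last versus first of five reads.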
Starred values were filed as active, the others as inactive; [ ] = remark or other dose. Unless noted, the call rests on the fitted dose curve; in most records, active means well fitted inhibition curve with a large enough effect (not every such curve was filed as active); inconclusive means small, poorly fitted or top-dose-only effect, or another doubt; inactive means no such curve, though single readings can be large or run the other way. Unless noted, on the % scale 0 is the no-effect control and ±100 the full control effect.

What do the screens show for `Cc1csc2nc(CSc3nncn3-c3ccccc3)c(Br)n12`?
ALDH1A1 block: -12.8%; IMPase cell inh: 13.5; 12-hLO inh: 0.7%; PNC inhibitor: -12.9; IMPase Li cell: 33.7%[38.3 µM]; HPGD block: 3.9%

What do the screens show for `O=C(NCc1ccco1)c1ccc2c(c1)C(=O)c1ccccc1-2`?
ALDH1A1 block: 28.2µM*; IMPase cell inh: -3.8; 12-hLO inh: -13.9%; PNC inhibitor: inconclusive; IMPase Li cell: -0.9%[38.3 µM]; HPGD block: 15.8µM*

How did COc1cc2c(=O)n(Cc3ccccc3Cl)c(=O)n(CC(=O)Nc3ccccc3)c2cc1OC do in these assays?
IMPase cell inh: 12.2

How did O=C1CC(N2CCN(Cc3ccccc3)CC2)C(=O)N1c1ccccc1 (stereo not given) do in these assays?
ALDH1A1 block: -13.6%; IMPase cell inh: 12.8; 12-hLO inh: 3.8%; PNC inhibitor: 13.9; IMPase Li cell: 31.6%[38.3 µM]; HPGD block: -2.4%

How did O=c1n(-c2ccccc2)c(=O)n2n1CC[C@H]1/C(=N\OCc3ccccc3)[C@H]3O[C@@H]3[C@@H](O)[C@@H]12 do in these assays?
ALDH1A1 block: 3.2%[13.5 µM]

Results for CC1CCN(C(C)C(=O)Nc2ccccc2-c2ccccc2)CC1 (stereo not given) ?
ALDH1A1 block: -10.8%; IMPase cell inh: 1.4; 12-hLO inh: -4.7%; PNC inhibitor: 69.2; IMPase Li cell: 3.5%[38.3 µM]; HPGD block: -1.5%

What do the screens show for `CC(C)OCCCNC(=O)C1CCC(CNS(=O)(=O)c2ccccc2)CC1` (stereo not given)?
ALDH1A1 block: 3.55µM*; 12-hLO inh: -2.6%; PNC inhibitor: 7.0; IMPase Li cell: -5.4%; HPGD block: inconclusive

How did c1ccc(Sc2ncccn2)nc1 do in these assays?
ALDH1A1 block: -10.5%

What do the screens show for `CCCCNS(=O)(=O)c1ccc2nc(SCC(=O)N3CC(C)OC(C)C3)[nH]c2c1` (stereo not given)?
ALDH1A1 block: inconclusive; IMPase cell inh: -11.2; 12-hLO inh: 0.6%; PNC inhibitor: -11.1; IMPase Li cell: 13.6%[38.3 µM]; HPGD block: 15.8µM*

What do the screens show for `Cc1ccc([N+](=O)[O-])cc1NC(=O)c1ccoc1C`?
ALDH1A1 block: 20µM*; 12-hLO inh: -3.5%; PNC inhibitor: inconclusive; IMPase Li cell: -2.4%; HPGD block: -18.9%

Results for CN1C2CCC1/C(=C\c1ccccc1F)C(=O)/C2=C/c1ccccc1F ?
ALDH1A1 block: 5.8%; IMPase cell inh: -6.5; 12-hLO inh: -2.8%; PNC inhibitor: 26.4; IMPase Li cell: 18.7%; HPGD block: 0.1%

What do the screens show for `COc1cccc(OC)c1CNC(=O)CCSCc1ccccc1F`?
ALDH1A1 block: inconclusive; IMPase Li cell: 0.3%

What do the screens show for `CCOC(=O)c1c(-c2cccs2)csc1NC(=O)C(C)(C)C`?
ALDH1A1 block: -0.2%; IMPase cell inh: 1.3; 12-hLO inh: 2.6%; PNC inhibitor: 22.0; IMPase Li cell: 42.5%[38.3 µM]; HPGD block: inconclusive

Results for O=[N+]([O-])c1cccc(-c2nc(N3CCOCC3)c3ccccc3n2)c1 ?
ALDH1A1 block: 7.94µM*; IMPase Li cell: 5.8%

What do the screens show for `CCOc1cc(C)c(Cl)cc1S(=O)(=O)NCc1ccc2c(c1)OCO2`?
ALDH1A1 block: inconclusive; IMPase cell inh: 6.9; 12-hLO inh: -9.3%; PNC inhibitor: -113.4*; IMPase Li cell: 5.8%[38.3 µM]; HPGD block: -9.8%

How did CCOC(=O)c1c(C)oc2cc(Br)c(OC(C)C(=O)OCC)cc12 (stereo not given) do in these assays?
ALDH1A1 block: 0.3%; IMPase cell inh: 7.8; 12-hLO inh: -7.7%; PNC inhibitor: -100.0*; IMPase Li cell: 10.3%[38.3 µM]; HPGD block: -23.8%

How did O=C(ON=C1CCN(S(=O)(=O)c2ccccc2)CC1)c1cccc(Cl)c1 do in these assays?
ALDH1A1 block: -1.7%; IMPase cell inh: 5.8; 12-hLO inh: 0.6%; PNC inhibitor: -100.0*; IMPase Li cell: 2.6%; HPGD block: -11.4%

How did COc1ccc(NC(=O)COc2nc3ccccc3nc2N2CCOCC2)c(OC)c1 do in these assays?
ALDH1A1 block: -10.1%; IMPase Li cell: 5.9%

What do the screens show for `O=C1N/C(=C/c2ccc(N3CCCC3)cc2)C(=O)N1c1ccccc1`?
ALDH1A1 block: -9.4%; 12-hLO inh: -2.4%; PNC inhibitor: 64.6; IMPase Li cell: -10.7%; HPGD block: -8.5%

How did O=C(CSc1nc2ccc(S(=O)(=O)N3CCOCC3)cc2[nH]1)N1CCOCC1 do in these assays?
ALDH1A1 block: 3.55µM*; IMPase cell inh: 3.6; 12-hLO inh: -0.3%; PNC inhibitor: 24.2; IMPase Li cell: 2.9%[38.3 µM]; HPGD block: 3.55µM*

How did CCC(C)/C(C)=N/NC(=O)c1ccc(COc2ccc(Cl)c(C)c2)cc1 (stereo not given) do in these assays?
ALDH1A1 block: 12.6µM*; 12-hLO inh: -2.5%; PNC inhibitor: -134.0*; IMPase Li cell: 7.3%; HPGD block: -14.7%

What do the screens show for `COc1ccccc1C(c1nnnn1CC1CCCO1)N1CCC(C(N)=O)CC1` (stereo not given)?
ALDH1A1 block: 2.7%; IMPase cell inh: -3.3; 12-hLO inh: 3.3%; PNC inhibitor: -100.0*; IMPase Li cell: -3.8%; HPGD block: -18.5%

What do the screens show for `CC(Oc1cc(Cl)ccc1Cl)C(=O)N/N=C\c1ccnn1C` (stereo not given)?
ALDH1A1 block: 14.6%; 12-hLO inh: 2.4%; PNC inhibitor: -109.0*; IMPase Li cell: 5.3%; HPGD block: 2.6%

How did CCOc1ccccc1C(=O)NCc1ccc2c(c1)OCO2 do in these assays?
ALDH1A1 block: 2.6%; IMPase cell inh: -7.7; 12-hLO inh: -5.1%; PNC inhibitor: 54.6; IMPase Li cell: 16.5%[38.3 µM]; HPGD block: 3.98µM*

How did CCCCN(C(=O)NC(=O)C1=C(N2CCOCC2)/C(=C/c2ccccc2)CC1)S(C)(=O)=O do in these assays?
ALDH1A1 block: inconclusive; IMPase cell inh: 4.4; 12-hLO inh: -12.7%; PNC inhibitor: inconclusive; IMPase Li cell: inconclusive; HPGD block: inconclusive

How did COc1ccc(C(=O)CSc2[nH]c(=O)cc(C(F)(F)F)c2C#N)cc1 do in these assays?
ALDH1A1 block: 17.8µM*
